DRD3 agonist = activates the human D3 dopamine receptor | actives 0.58% (n = 410,000) | P35462 | D3R DiscoveRx beta-arrestin cells, luminescence, 90 min | max activation, %; in the data active = max activation above about 30%; also: 0% is about no effect
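Agonist-mode cell screen: cells plated at 1500/well and incubated overnight at 37 °C, then exposed to library compounds for 90 min at 37 °C. Detection reagent was added for 30–60 min at room temperature, and luminescence was read.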
DRD3 antagonist = antagonists of human D3 dopamine receptor. P35462. D3R cells, DiscoveRx beta-arrestin luminescence, antagonist mode; stronger effect = lower value. max response, negative = inhibition, %. actives 2.5% (n = 360,000). AID 652054; in the data active = max response below about -50%; inconclusive = no clear call, values can overlap the other calls; also: % is scaled to controls: 0 for no effect and ±100 for the full control effect
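Cells expressing the human receptor were seeded at 1500 cells/well, incubated overnight at 37 degrees C in 5% CO2, then exposed to library compounds with dopamine controls for 90 minutes at 37 degrees C before luminescent detection.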
HEK293 tox = cytotoxic in the GLP-1 receptor inverse agonist counter-screen; HEK293 cAMP-luciferase reporter cells, luminescence, 24 h; Potency, µM (titrated, usually from 38.3 µM), without a hit: top-dose activity change, negative = inhibition, most hits filed as inhibitors; actives 0.13% (n = 410,000); AID 624418;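 also: loss of luciferase light is scored as toxicity; potency is read from the fitted curve at half-maximal effect; % is scaled to controls: 0 for no effect and ±100 for the full control effect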
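Luminescence readout: signal drop marks cytotoxicity. Plated cells grew 12 h at 37 °C, 5% CO2, received 23 nL compound for 24 h, then got luciferase reagent, read after 12 min at RT.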
GLP1R inv ag = acts as inverse agonist at human GLP-1 receptor. P43220. HEK293 GLP-1R CRE-luciferase, luminescence, 24 h; GLP-1R form is constitutively active. Potency, µM (highest dose often 38.3 µM), for inactives: at the top dose activity change, negative = inhibition, usual class: inhibitors. actives 1.6% (n = 410,000); also: potency is read from the fitted curve at half-maximal effect; % is scaled to controls: 0 for no effect and ±100 for the full control effect; nearly all actives have a fitted effect of over 55% in size
Target sequence (P43220 whole entry, looked up): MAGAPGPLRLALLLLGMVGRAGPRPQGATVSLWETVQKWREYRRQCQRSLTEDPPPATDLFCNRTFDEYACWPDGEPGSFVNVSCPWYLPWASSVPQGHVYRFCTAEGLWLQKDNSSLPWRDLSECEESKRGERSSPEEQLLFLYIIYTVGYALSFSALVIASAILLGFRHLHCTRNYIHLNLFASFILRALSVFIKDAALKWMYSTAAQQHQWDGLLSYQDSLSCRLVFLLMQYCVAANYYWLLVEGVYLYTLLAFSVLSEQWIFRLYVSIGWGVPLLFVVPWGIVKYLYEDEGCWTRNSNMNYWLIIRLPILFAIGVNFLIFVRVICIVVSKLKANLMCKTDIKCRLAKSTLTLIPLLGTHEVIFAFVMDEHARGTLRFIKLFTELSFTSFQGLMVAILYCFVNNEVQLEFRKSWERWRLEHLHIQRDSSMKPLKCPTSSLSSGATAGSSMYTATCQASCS
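Stable HEK293 clone (constitutively active GLP-1R + cAMP-response luciferase); 200 cells/uL plated, 12 h pre-culture, compound 24 hr, 37 deg C/5% CO2; detection reagent 12 min RT; luminescence.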
GLP1R ag = GLP-1 receptor (human) agonism | P43220 | HEK293 GLP-1R CRE-luciferase, luminescence, 4-6 h; cells express a hypersensitive GLP-1R form | Potency, µM (titrated, usually from 45.6 µM), inactives show at the highest dose activation, most hits filed as activators | actives 0.007% (n = 380,000); also: potency is read from the fitted curve at half-maximal effect; % of control where 0% means no effect
ClpP mod = qHTS Assay for Activators of ClpP | ATP-dependent Clp protease proteolytic subunit (Bacillus subtilis (strain 168)), P80244 | purified B. subtilis ClpP, FRET peptide cleavage, 20 min | Potency, µM (top dose mostly 57.5 µM), inactives show top-dose activity change, negative = active | actives 1.9% (n = 340,000) | AID 651965, 2013; active = well fitted falling curve with a large enough effect; inconclusive = small, poorly fitted or top-dose-only effect; inactive = no such curve, though single readings can be large or run the other way; also: potency is read from the fitted curve at half-maximal effect; the source files actives as falling curves though it sought activators and does not explain the sign; nearly all actives have a fitted effect of over 65% in size
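ClpP 10 microg/mL final, pH 8 Tris/KCl buffer with BSA, glycerol, Tween-20; compound pinned in; FRET-FV substrate; RT 20 min; Ex320/Em430; ΔFRET vs ADEP 5.8 microM, DMSO, no enzyme.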
Numbers without * were called inactive; ? = inconclusive; · = no result shown. In the library only some 5.7% were active in any assay of this set; here they are far more common. Unless noted, calls follow the shape of the dose curve; as a rule, active = well fitted curve in the direction sought with a large enough effect; inconclusive = small, poorly fitted or top-dose-only effect, or another doubt; inactive = no such curve, though single readings can be large; an effect the other way counts as inactive or inconclusive.

SMILES	DRD3 agonist	DRD3 antagonist	HEK293 tox	GLP1R inv ag	GLP1R ag	ClpP mod
FC(F)(F)c1cccc(Cc2noc(CN3CCC(c4ccncc4)CC3)n2)c1	16	3	-4%	2.5µM*	27%	·
CCCN1CNc2c(c(=O)[nH]c(=S)n2CCc2ccc(C)cc2)C1	·	·	·	·	·	-1%
CCOc1cc(S(=O)(=O)NC2CC2)c(OCC)cc1-n1cnnn1	-8	3	-5%	7%	-6%	32µM*
N=c1nc(-c2ccccc2)n(-c2ccccc2)s1	·	·	·	·	·	-4%
C[C@@H]1COC(=O)[C@H](NC(=O)OCC2c3ccccc3-c3ccccc32)C/C=C\C[C@@H](CC(=O)N[C@@H](CO)Cc2ccccc2)C(=O)N1	-3	0	-26%	18%	2%	-2%
COc1ccccc1N1CCN(CCC(=O)Nc2ccc3c(c2)OCO3)CC1	-6	-90*	2%	3%	2%	0%
COC(=O)C1CSC(C(=O)OC)N1C(=O)Nc1ccc(Cl)cc1 (stereo not drawn)	1	-8	78%	12%	-12%	32µM*
CS(=O)(=O)c1ccc2nc(NC(=O)c3ccc(NS(=O)(=O)c4ccc(F)c(F)c4)cc3)sc2c1	5	-7	-15%	-19%	3%	3%
Clc1ccc(-c2csc3ncnc(NCCN4CCOCC4)c23)cc1	2	-20	67%	3.2µM*	3%	1%
Cc1ccccc1CNC(=O)Cn1ccc2cc(S(=O)(=O)N3CCCCC3)ccc21	-11	·	10%	?	·	-27%
CS(=O)(=O)N(CC(=O)N/N=C/c1cc2c(cc1Br)OCO2)c1ccccc1Br	0	3	0%	-6%	?	?
FC(F)Oc1ccc(NC(=S)NC2CCCCCCC2)cc1	-12	5	-16%	4.5µM*	1%	·
CCOc1ccc(-n2nc(CO)c(C(=O)NCc3cccs3)n2)cc1	6	·	-27%	?	·	7.9µM*
CS(=O)(=O)c1ccc(S(=O)CC(=O)Oc2ccc(Cl)cc2)c([N+](=O)[O-])c1 (stereo not drawn)	-16	-102*	-31%	?	0%	·
CCOc1ccccc1NC(=O)C(=O)c1cc(C)n(-c2cccc(C)c2C)c1C	3	·	0%	4%	·	-18%
CCOc1cccc(C2c3c(oc4ccccc4c3=O)C(=O)N2c2nc(C)c(C(=O)OC)s2)c1 (stereo not drawn)	-5	·	13%	1%	·	-3%
CC(=O)c1sc(NC(=O)CS(=O)(=O)c2ccc(F)cc2)nc1C	1	23	18%	22%	-5%	0%
Cn1c(/C=C/c2ccc(Cl)cc2)c([N+](=O)[O-])c(=O)n(C)c1=O	-7	-21	?	0.79µM*	-5%	-2%
CC(C)c1ccc(-c2noc(SCC(=O)N3CCCCC3C)n2)cc1 (stereo not drawn)	0	·	-2%	?	·	-1%
COc1cc(-c2nnc(-c3ccc(S(=O)(=O)c4ccccc4)cc3)o2)cc(OC)c1OC	2	0	8%	-1%	-3%	?
CCOc1ccccc1NC(=O)Cn1c(=O)n(CC(=O)NCc2ccccc2Cl)c(=O)c2sccc21	-23	·	1%	9%	·	0%
O=C(CCOc1ccccc1)N(Cc1cccnc1)c1nc2ccc(F)cc2s1	-16	·	0%	-11%	·	-3%
CCOc1ccc(S(=O)(=O)N(CC(=O)NC2CCCC2)c2ccc(F)cc2)cc1	8	-52*	-4%	?	4%	-2%
O=C(Nn1c(O)c(C=C2N=c3ccccc3=N2)sc1=S)c1ccccc1Cl	-2	-55*	?	-17%	-10%	-3%
COc1cc(/C=N/Nc2ccccc2)ccc1O	2	61	6%	2.5µM*	12%	·
O=C(NCc1ccccc1Cl)C1CCN(C(=O)N2CCOc3ccccc32)CC1	3	·	1%	-19%	·	1%

Source: PubChem BioAssay
